In PubChem BioAssay AID449734 (Southern Research Specialized Biocontainment Screening …, 2010) one finds outcome data, which are given here for 20 compounds.

Structures are written as SMILES. Activity calls are given as the source filed them. How the calls were made is not given here.

The assay is described as follows: S. typhi GFP reporter counter-screen inhibition, late-stage follow-up, counter-screen for PhoP regulon inhibitor project, round 4, purified and synthesized compounds (AID 449734). The following applies: fluorescence, 4 h; series mostly up to 150 µM. (The purpose of a counterscreen is to sort out artefacts and off-target activity.)
Take `S=C(NCc1ccc(Cl)cc1)Nc1ccncn1`: the outcome was inactive.

In the case of `S=C(NCc1ccc(Cl)cc1)NC1CCCCC1`, the compound was classed as inactive.

On to `FC(F)(F)c1ccc(NC(=S)NCc2ccc(Cl)cc2)cc1`, for which the call was inactive.

For the compound `S=C(NCc1ccc(Cl)cc1)Nc1cccc(Br)c1`, the result was inactive.

`S=C(NCc1ccc(Cl)cc1)NN1CCOCC1`: the compound was called inactive.

Take `COc1cccc(CNC(=S)Nc2ccncc2)c1`: the compound was classed as inactive.

On to `FC(F)(F)c1ccccc1NC(=S)NCc1ccc(Cl)cc1`, for which the compound was called inactive.

For the compound `S=C(NCc1ccc(Cl)cc1)Nc1ccccn1`, the compound was classed as inactive.

In the case of `S=C(NCc1ccc(Cl)cc1)Nc1ccccc1I`, the outcome was inactive.

Consider `O=C(Nc1ccc(Cl)cc1)N1CCN(Cc2ccccc2F)C1`, for which the outcome was inactive.

With `S=C(NCc1ccc(Cl)cc1)Nc1ccccc1Br`, the call was inactive.

Regarding `S=C(NCc1ccc(Cl)cc1)Nc1ccc(I)cc1`, the compound was classed as inactive.

With `O=C(Nc1ccc(Cl)cc1)N1CCCN(Cc2cccc(F)c2)C1`, the call was inactive.

In the case of `Cc1ccccc1NC(=O)N1CCCN(Cc2ccccc2F)C1`, the compound was classed as inactive.

Turning to `O=C(NC1CCCCC1)N1CCCN(Cc2ccccc2F)C1`, the outcome was inactive.

Take `N#Cc1ccc(CN2CCCN(C(=O)Nc3ccc(Cl)cc3)C2)cc1`: the compound was classed as inactive.

Take `CN1CCN(C(=S)NCc2ccc(Cl)cc2)CC1`: the call was inactive.

Consider `O=C(Nc1ccc(Cl)cc1)N1CCCN(Cc2cccc(Br)c2)C1`, for which the call was inactive.

For the compound `S=C(NCc1ccccc1)NCc1ccc(Cl)cc1`, the compound was classed as inactive.

`S=C(NCc1ccc(Cl)cc1)NC1CCOCC1`: the outcome was inactive.
